Measured values taken from PubChem BioAssay AID1159580 (chemical genetic matrix, 2015).
About 2,000 (36%) of roughly 5,500 compounds were called active. Inconclusive results (about 18%) are left out. Rule as the data show it: active = normalized growth mostly below about 0.91 (no sharp cut-off); inconclusive = no clear call, values can overlap the other calls; inactive = mostly above about 0.92. The list shows a part of the results.

Experiment: chemical genetic growth profiling, strain panel (AID 1159580);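 also: tested at 20 µM; growth read once vehicle control cultures reached saturation at 30 °C; 1 = growth at the plate median or of vehicle wells; lower values mean less growth of the strain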
Conditions: S. cerevisiae deletion strains, growth OD

Measured: normalized growth

O=C1OC(CN2CCOCC2)CN1/N=C\c1ccc([N+](=O)[O-])o1 (stereo not drawn)
inactive: locus YHR030C, strain SLT2, hits give low values 0.93 | locus YHR079C, strain IRE1, hits give low values 0.948 | locus YJL095W, strain BCK1, hits give low values 0.952 | locus YJR066W, strain TOR1, hits give low values 0.844 | locus YLR113W, strain HOG1, hits give low values 1.03 | locus YNL183C, strain NPR1, hits give low values 0.856 | locus YOR231W, strain MKK1, hits give low values 0.931 | locus YPL256C, strain CLN2, hits give low values 0.961
